The list is not random: actives were taken first. Their share in the collection is about 3.4%.
HSF1 inh – HSF1 inhibition; 300,000 tested, 0.77% active; activity change, negative = inhibition, % at 7.5 µM (by protocol); NIH3T3-HGL HSE-luciferase, MG132-induced, luminescence 8 h; active compounds read low; AID 2098;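 active = more than half of replicate wells show activity change below -50%, luminescence cut by over half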;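 also: luciferase reports HSF-1 transcriptional activity via heat shock element; 0% = median of DMSO wells and -100% = zero luminescence signal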
AI-2 QS mod – Vibrio harveyi AI-2 quorum sensing modulation | Vibrio harveyi JMH597 AI-2 luminescence/OD600 ratio, 9 h; active compounds read low; strain lacks LuxN and CqsS sensors; 0 = neutral-control median | activity change, % at 7.5 µM | 300,000 tested, 0.4% active; in the data active = activity change below about -75%, passing the limit was not always enough;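 also: luminescence divided by OD600 gain over 9 h not by final OD600 alone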
PG9 Ab binder – small molecules binding HIV-1 gp120 antibody PG9. AID 624416. inhibition, % at 6.7 µM. TR-FRET gp120-PG9 antibody binding. 360,000 tested, 0.43% active; in the data active = inhibition above about 8.5%
FXN GAA850 act – activators of GAA850 frataxin (FXN) promoter; HEK293 lucGAA850 FXN promoter luciferase reporter, 24 h; percent of 10 µM SAHA response; activation, % at 6 µM; 360,000 tested, 0.56% active; AID 540364;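 active = activation above the average of all compounds screened plus 3 SD, cutoff fixed separately per campaign, cut at about 7.5% in these data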;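 also: 0% = DMSO wells and 100% = 10 µM SAHA wells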
HSP90 inh – inhibitors of HSP90 luciferase refolding in rabbit reticulocyte lysate; 290,000 tested, 0.91% active; inhibition, % at 5.6 µM; luciferase refolding luminescence, 3 h;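 active = inhibition above the screen-wide mean plus 3 SD, computed separately per campaign, cut at about 16% in these data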;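 also: 0% = DMSO wells and 100% = 60 µM geldanamycin wells; inhibitors lower the luminescence because luciferase stays unfolded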
SMARCA2 act – increases SMARCA2 function in MMTV reporter cells | MG213 cells, MMTV-luciferase reporter, dexamethasone, overnight | activation, % at 9.1 µM | 370,000 tested, 1% active; in the data active = activation above about 7.8%;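 also: 0% = vehicle wells and 100% = reference activator wells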
SMARCA2 conf – SMARCA2 activation, confirmation screen | shares compounds with SMARCA2 act | activation, % at 9.1 µM | 3,500 tested, 30% active | AID 652260 | MG213 cells, MMTV-luciferase with dexamethasone, luminescence, overnight; MG213 cells expressing E1A, Rb sequestered; DMSO wells 0%, reference activator 100%;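 active = activation above its plate's cutoff, the mean activation of tested wells plus 3 SD, cut at about 7.9% in these data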
VP16 Luc act – activates GAL4-VP16 luciferase, flagging SMARCA2 activator hits; activation, % at 9.1 µM; AID 686939; 3,500 tested, 41% active; HEK293 GAL4-VP16 pG5luc reporter, luciferase luminescence; scaled: DMSO wells 0%, SAHA wells 100%; shares compounds with SMARCA2 act;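 active = activation above the solvent-only control well mean plus 3 SD, averaged across control plates, cut at about 5.2% in these data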
* = called active by the depositor; / = no result shown.

SMILES	HSF1 inh	AI-2 QS mod	PG9 Ab binder	FXN GAA850 act	HSP90 inh	SMARCA2 act	SMARCA2 conf	VP16 Luc act
C=CCN1C(=O)[C@H](CC(=O)NCCCCc2ccccc2)[C@@]2(C(=O)OCC)CCCC=C12	/	/	/	/	/	-2	/	/
CC(=O)C1=C(C)N(Cc2ccc(Br)cc2)C(=S)NC1c1cccc(F)c1 (configuration not stated)	/	/	0	/	/	0	/	/
O=C(CNCc1cccc2ccccc12)Nc1ccccc1[N+](=O)[O-]	0	10	1	0	-1	9.7*	-2	0
C=CCN1C(=O)[C@@H](CC(=O)NCCCN2CCCC2=O)[C@]2(C(=O)OC)CCCCC=C12	/	/	/	/	/	8.7*	-1	-2
CNc1ccc(/C=C(\C#N)c2ccccn2)cc1[N+](=O)[O-]	11	23	0	5	3	13*	13*	8.0*
CN(C)c1ccc(C2C3CCCc4ccccc4C3=NN2C)cc1 (configuration not stated)	27	53	2	-1	3	1	/	/
Nn1c(SCc2ccc(Br)cc2)nnc1-c1ccccn1	9	-54	0	1	-2	-2	/	/
CNS(=O)(=O)c1ccc(NC(=S)Nc2ccc3c(c2)OCO3)cc1	-10	20	0	3	-4	9.0*	3	0
COc1ccccc1N1CCN(C(=O)C2CCN(C(=O)c3ccccc3Cl)CC2)CC1	1	34	1	-1	-2	8.2*	-2	0
Cc1ccc(OCC(=O)NCCO)cc1C	-1	36	-1	-1	-3	10*	1	5
O=C(CC(=O)c1cccs1)c1ccncc1	/	/	0	3	/	10*	2	4
COc1ccc(Cn2cc3c(-c4ccc(F)cc4)nnc-3c3cc(OC)c(OC)cc32)cc1	/	/	1	1	-2	22*	47*	0
Cc1cccc(OCC(=O)NCc2nc(-c3ccccc3)no2)c1	3	23	-1	-2	-5	-2	/	/
COc1ccc(N(C(=O)CCl)C(C(=O)NCCc2ccccc2)c2cccs2)cc1Cl (configuration not stated)	14	17	1	-10	1	-12	/	/
CN(N=Cc1ccccc1O)C(=O)c1ccccc1N	/	/	-2	/	/	-2	/	/
COc1cc(OC)cc(-c2nnc(SCc3cccnc3)o2)c1	5	26	1	4	-3	2	/	/
C(=N\Nc1nc(Nc2ccccc2)nc(N2CCOCC2)n1)/c1c[nH]c2ccccc12	-3	12	-1	/	-6	9.6*	1	7.7*
N#Cc1c(Nc2ccccc2Cl)s[nH]c1=O	-3	56	0	1	1	8.8*	7	0
O=C(COC(=O)c1ccc(Cl)nc1)c1ccc2c(c1)OCCO2	41	7	0	3	5	10*	4	3
COc1ccc2c(c1)CN1C(=O)N(C3CCCC3)S(=O)(=O)CC21 (configuration not stated)	/	/	/	/	/	2	/	/
CN1Cc2nnn(CC3CCCCC3)c2-c2ccccc2S1(=O)=O	/	/	/	/	/	8.2*	2	0
CCOC(=O)c1c(C)oc2c1cc(O)c1ccccc12	37	15	-1	7	0	8.1*	9.8*	13*
COC(=O)Cc1nnn2c1[C@H](C)[C@H](c1ccccc1Br)OC[C@H](C)C2	/	/	-1	/	/	-1	/	/
COC(=O)[C@]12CCCCC=C1N(Cc1ccc(OC)cc1)C(=O)[C@@H]2CC(=O)NCCCCc1ccccc1	/	/	/	/	/	0	/	/
